# Assay outcomes from PubChem.
# Rows were chosen to be rich in hits. Some 9.2% of all compounds tested hit in one or more screens of this group.
# Rab9 promoter act: Rab9 promoter activation; 320,000 tested, 2.8% active; Potency, µM (highest dose often 9.22 µM), inactives show at the highest dose activation, negative = inhibition, hits mostly activators; Huh7 Rab9 promoter-luciferase reporter, luminescence, 24 h; also: % of control where 0% means no effect; nearly all actives have a fitted effect of over 60% in size
#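 Huh7 reporter line, Rab9 promoter upstream of luciferase. Compound exposure 24 h at 37 °C in reduced-serum medium with 10% FBS. Read-out: luminescence.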
# ELG1 genotox: inducers of genotoxicity in HEK293T ELG1-luciferase cells; Potency, µM (series often up to 46 µM), without a hit: at the top dose activity change, positive = activation, actives largely listed as activators; 330,000 tested, 1.3% active; HEK293T ELG1-luciferase reporter, luminescence, 16 h; also: % of control where 0% means no effect; nearly all actives have a fitted effect of over 60% in size
#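 Step 1: seed 2,000 HEK293T ELG1-luciferase cells per well. Step 2: add compound or DMSO, incubate 16 hr at 37 °C. Step 3: ONE-Glo, 30 min at room temperature, read luminescence.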
# NPC1 promoter act: NPC1 promoter activation; Huh7 NPC1 promoter luciferase reporter, 24 h; Potency, µM (top dose mostly 9.22 µM), without a hit: top-dose activation, actives largely listed as activators; AID 485313; 320,000 tested, 2.4% active; also: % of control where 0% means no effect; nearly all actives have a fitted effect of over 60% in size
#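 In 1536-well qHTS, Huh7 cells harboring an NPC1 promoter–luciferase construct received compound for 24 h; activation was quantified by luminescence following luciferase reagent addition.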
# FLuc counter: firefly luciferase modulation, counter-screen for miR-21 project; P08659; purified FLuc, Km substrates, luminescence inhibition; Potency, µM (series often up to 57.5 µM), for the others: at the highest dose activity change, negative = inhibition, hits mostly inhibitors; 360,000 tested, 6.9% active;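 also: plate controls were vehicle for no effect and reference inhibitor for full effect; nearly all actives have a fitted effect of over 55% in size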
# Target sequence (P08659 whole entry, looked up): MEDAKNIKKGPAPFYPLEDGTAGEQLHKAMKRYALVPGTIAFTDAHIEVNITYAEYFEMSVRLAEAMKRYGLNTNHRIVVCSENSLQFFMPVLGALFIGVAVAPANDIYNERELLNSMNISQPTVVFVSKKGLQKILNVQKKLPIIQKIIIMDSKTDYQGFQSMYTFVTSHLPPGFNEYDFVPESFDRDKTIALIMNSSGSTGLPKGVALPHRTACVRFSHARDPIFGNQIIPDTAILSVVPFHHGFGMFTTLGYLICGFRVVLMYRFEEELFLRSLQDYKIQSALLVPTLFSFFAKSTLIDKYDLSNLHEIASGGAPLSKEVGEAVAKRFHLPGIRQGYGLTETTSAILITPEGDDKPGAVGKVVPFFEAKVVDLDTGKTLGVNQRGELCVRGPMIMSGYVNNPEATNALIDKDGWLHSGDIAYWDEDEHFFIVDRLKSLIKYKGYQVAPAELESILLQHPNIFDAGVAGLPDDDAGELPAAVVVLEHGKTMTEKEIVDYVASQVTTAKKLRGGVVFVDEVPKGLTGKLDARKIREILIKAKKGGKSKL
#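 Purified P. pyralis luciferase (10nM final) with 10uM D-luciferin and 10uM ATP (Km levels) in 50mM Tris acetate pH 7.5, 10mM Mg acetate, 0.01% Tween-20, 0.05% BSA; qHTS 6-point titration, ~60 µM downward; luminescence read.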
# SMN2 splice enh: SMN2 splice variant enhancement; HEK293 SMN2-luciferase splicing reporter, luminescence, 30-36 h; 210,000 tested, 2.8% active; AID 1458; Potency, µM (top dose mostly 46.1 µM), for inactives: at the highest dose activity change, positive = activation, hits mostly activators; also: % of control where 0% means no effect; nearly all actives have a fitted effect of over 55% in size
#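 HEK293 cells carry an SMN2 minigene-luciferase reporter in which exon 7 inclusion puts luciferase in frame. Cells were seeded at 2000 cells/well, attached for 10-12 hours, then exposed to compounds for 30-36 hours at 37C before ONE-Glo luminescence.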
# ELG1 repair inh: inhibitors of ELG1-dependent DNA repair in HEK293T cells; HEK293T ELG1-luciferase reporter, luminescence, 16 h; DNA damage induced by 5-fluorouridine; Potency, µM (series often up to 46.1 µM), without a hit: at the top dose activity change, negative = inhibition, actives largely listed as inhibitors; 330,000 tested, 2.3% active; AID 504467; also: % is scaled to controls: 0 for no effect and ±100 for the full control effect; nearly all actives have a fitted effect of over 55% in size
#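 Quantitative HTS, concentration-response format. 2,000 cells/well co-treated with 5-fluorouridine and compound, 16 hr in 5% CO2 at 37 °C; ONE-Glo luminescence read after 30 min.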
# * = called active by the depositor; ? = inconclusive; nt = no result shown; [ ] = dose if it differs, or a comment. Calls follow the shape of the dose curve; as a rule, active = well fitted curve in the direction sought with a large enough effect; inconclusive = small, poorly fitted or top-dose-only effect, or another doubt; inactive = no such curve, though single readings can be large; an effect the other way counts as inactive or inconclusive. Potency is read from the fitted curve at half-maximal effect.
SMILES,Rab9 promoter act,ELG1 genotox,NPC1 promoter act,FLuc counter,SMN2 splice enh,ELG1 repair inh
COc1cccc(NC(=O)Cn2c(=O)n(CCc3ccccc3)c(=O)c3c4c(sc32)CN(C(C)=O)CC4)c1,nt,nt,nt,-6%,16%,nt
O=C(Nc1ccncc1)c1ccc(F)cc1,0%,2%,1%,4%,-13%,-9%
COc1ccc(-c2cnnc(N/N=C/c3ccc(-c4ccc([N+](=O)[O-])cc4)o3)n2)cc1,-40%,-4%,-31%,-8%,-8%,?
CN1/C(=C/C(=O)C2CCC2)Sc2ccccc21,?,?,?,17µM*,?,?
CCOC(=O)c1ccccc1NC(=O)C1CCCO1 (stereo not drawn),1%,-1%,0%,3%,nt,5%
O=C(Nc1ccc(F)cc1)/C(Cl)=C/c1ccccc1,2.5µM*,?,4µM*,1.2µM*,14µM*,?
N#Cc1ccc2c(c1)C[C@]1(CCCCN3C(=O)c4ccccc4C3=O)OC3=C(C(=O)OC4(CCCCC4)C3)C2O1,-9%[1.84 µM],nt,3%[1.84 µM],12%[11.5 µM],nt,nt
Cc1cccc(C)c1NC(=O)CSc1nc2ccccc2c2nc(CCc3c(C)n[nH]c3C)nn12,nt,nt,nt,4%,nt,nt
CCn1c(SCC(=O)Nc2cc(C)on2)nc2sc3c(c2c1=O)CCCC3,1%,15%,1%,-1%,27%,3%
CCc1ccc(NC(=O)c2cc3sc(Cl)cc3n2C)cc1,nt,nt,nt,5.4µM*,13µM*,nt
Cc1ccc2nc(-c3ccc(NC(=O)CSc4nccc(=O)[nH]4)cc3)sc2c1,0.4µM*,?,1.4µM*,2.7µM*,8.9µM*,?
COc1ccc(C(=O)Cn2nnc(-c3ccccc3NC(=O)C(F)(F)F)n2)cc1,10%,1%,0%,3%,?,8%
CCOC(=O)c1sc2nc(C)nc(SCC(=O)N(CC)C3CCS(=O)(=O)C3)c2c1C (stereo not drawn),-8%,-3%,-6%,?,-60%,16µM*
CCOC(=O)c1c(S(=O)(=O)N2CCCC(C(=O)Nc3cccc(C)n3)C2)c(C)n(C)c1C (stereo not drawn),4%,-2%,-5%,0%,nt,0%
COc1ccc(NC(=O)CN(C)C(=O)c2ccc(S(=O)(=O)Nc3ccccc3F)cc2)cc1,-5%,23%,2%,13µM*,nt,18%
COc1ccc(C)cc1NC(=O)c1cc2ccccc2o1,-1%,7%,5%,15µM*,17%,?
Cc1ccc(CNc2ccc(N3CCOCC3)cc2)cc1,2.8µM*,?,4µM*,8.5µM*,nt,?
COc1ccc(Cc2nc3ccc(C(=O)NCC4COCCO4)cc3o2)cc1OC (stereo not drawn),3%,-2%,2%,0%,nt,-18%
O=C(Nc1ccc2ccccc2n1)C1CCCCC1,0.79µM*,?,1.1µM*,6µM*,nt,?
O=[N+]([O-])c1ccccc1Nc1nc(-c2cccnc2)cs1,28%,?,?,11µM*,nt,0%
Cc1cccc(N2C(=O)c3ccccc3C2=O)n1,-1%,0%,-7%,0%,nt,?
Cc1ccc(S(=O)Cc2ccc(C(=O)NCc3ccc(OC(C)C)cc3)o2)cc1 (stereo not drawn),nt,nt,nt,-10%,nt,nt
COc1ccc(Cc2c(C)nn(-c3nc(C)c(C(=O)Nc4cccc(C(C)=O)c4)s3)c2C)cc1,nt,nt,nt,-10%,nt,nt
O=C(COC(=O)c1cccnc1Cl)Nc1ccc2c(c1)OCCO2,-2%,7%,-2%,8.5µM*,5%,-7%
NNc1nc2c(-c3ccc(F)cc3)nnn2c2ccccc12,2.8µM*,?,4µM*,4.8µM*,5µM*,?
COc1ccc(C2C=C(c3ccccc3)Nc3nc(NS(=O)(=O)c4ccccc4)nn32)cc1 (stereo not drawn),nt,nt,nt,-14%,nt,nt
COC(=O)c1ccccc1S(=O)(=O)N1CCc2nc(-c3ccccc3)c3c(c2C1)CO[C@@H](C)C3,nt,nt,nt,nt,-4%[9.22 µM],nt
